Reference: the supplement of paper PMC10646978
± gives the standard deviation.

Tests used:
Settings in all cases: modulator concentration 10 µM
[1] = tested on: RAW-Dual (murine macrophage reporter line); assay: NF-kB reporter (SEAP) activity fold change vs agonist alone; higher = enhanced NF-kB activity
Summary of the method: (§1)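 RAW-Dual murine macrophage reporter cells were seeded at 50 000 per well in 384-well plates and pre-incubated 1 hour at 37 °C with compound pin-transferred to 10 μM final. After 1 hour, a PRR agonist was added and cells incubated overnight. Supernatant NF-κB (SEAP, QUANTI-Blue, 620 nm absorbance) and IRF (Lucia luciferase, QUANTI-Luc, luminescence) signals were divided by the mean agonist-only control on the same plate to give fold change. Two replicate plates were averaged, with errors by propagation.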

[2] = tested on: RAW-Dual (murine macrophage reporter line); assay: IRF reporter (Lucia luciferase) activity fold change vs agonist alone; higher = enhanced IRF activity
Summary of the method: as §1

[3] = tested on: RAW-Dual (murine macrophage reporter line); assay: viability score (confluency relative to resting cells, overnight) (fraction); higher = more viable, active = viable (0.7 or more)
Summary of the method: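 Overnight exposure to 10 μM final compound was carried out on RAW-Dual macrophages in 384-well plates. IncuCyte software generated two confluency masks over all wells imaged with IncuCyte. The viability score gives confluency in relation to resting cells. A compound met the cutoff if each mask exceeded 70% of resting cells.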

[4] = agonist: CpG ODN 1826 0.5 ug/mL

| Structure (SMILES) | NF-kB reporter [1, 4] | NF-kB reporter ([1]; agonist: LPS 0.1 ug/mL) | NF-kB reporter ([1]; agonist: MPLA […]) | IRF reporter ([2]; agonist: 3'3'-cGAMP 10 ug/mL) | IRF reporter ([2]; agonist: LPS 0.1 ug/mL) | IRF reporter ([2]; agonist: MPLA […]) | viability score [3] |
| --- | --- | --- | --- | --- | --- | --- | --- |
| CC(C(=O)N1CCN(S(=O)(=O)C2CC2)CC1)n1nc2c(cc1=O)CCC2 (configuration not stated) | 0.928 ± 0.086 | 1.06 ± 0.095 | 0.934 ± 0.082 | 0.977 ± 0.091 | 0.964 ± 0.1 | 0.904 ± 0.19 | 1.01 (active) |
| CCCn1c(C(O)(c2ccccc2)c2ccccc2)nc2ccccc21 | 0.514 ± 0.034 | 1.07 ± 0.082 | 0.736 ± 0.05 | 1.3 ± 0.08 | 1.1 ± 0.086 | 1.04 ± 0.19 | 0.888 (active) |
| C[C@@H](O[C@H]1OCCN(Cc2n[nH]c(=O)[nH]2)[C@H]1c1ccc(F)cc1)c1cc(C(F)(F)F)cc(C(F)(F)F)c1 | 0.545 ± 0.086 | 0.634 ± 0.031 | 0.806 ± 0.073 | 0.961 ± 0.045 | 1.29 ± 0.084 | 1.04 ± 0.09 | 1.02 (active) |
| CC(C)CN(C[C@@H](O)[C@H](Cc1ccccc1)NC(=O)O[C@H]1CO[C@H]2OCC[C@H]21)S(=O)(=O)c1ccc(N)cc1 | 1.74 ± 0.13 | 1.08 ± 0.054 | 1.85 ± 0.069 | 0.916 ± 0.053 | 1.04 ± 0.071 | 1.02 ± 0.1 | 0.997 (active) |
| O=C(O)CCC(=O)O.O=C(O[C@H]1CN2CCC1CC2)N1CCc2ccccc2[C@@H]1c1ccccc1 | 0.544 ± 0.087 | 0.886 ± 0.046 | 1.07 ± 0.029 | 0.921 ± 0.1 | 1.05 ± 0.097 | 0.977 ± 0.11 | 0.992 (active) |
| CCn1cc(C(=O)O)c(=O)c2cc(F)c(N3CCN(C)CC3)cc21.CS(=O)(=O)O.O.O | 0.788 ± 0.11 | 1.13 ± 0.13 | 0.897 ± 0.05 | 0.863 ± 0.026 | 1.37 ± 0.12 | 1.07 ± 0.16 | 0.991 (active) |
| COc1ccc(C(C)(C#N)CC#N)cc1 (configuration not stated) | 1.11 ± 0.089 | 0.941 ± 0.1 | 1.04 ± 0.1 | 1.06 ± 0.035 | 1.29 ± 0.19 | 1.47 ± 0.31 | 1.03 (active) |
| COc1ccccc1C1C(C(C)=O)=C(O)C(=O)N1CCN(C)C (configuration not stated) | 0.967 ± 0.054 | 1.07 ± 0.072 | 0.947 ± 0.057 | 0.958 ± 0.032 | 1.48 ± 0.24 | 1.25 ± 0.12 | 0.988 (active) |
| Cc1noc(C)c1CCC(=O)N1CCCC(c2nnc(C(F)(F)F)o2)C1 (configuration not stated) | 0.991 ± 0.12 | 1.06 ± 0.087 | 0.923 ± 0.042 | 0.988 ± 0.082 | 1.12 ± 0.1 | 1.02 ± 0.077 | 1.01 (active) |
| Cc1c(F)cc(C(=O)NC2CC2)cc1-c1ccc(C(=O)NCC(C)(C)C)cn1 | 0.825 ± 0.21 | 0.994 ± 0.05 | 1.01 ± 0.071 | 1.1 ± 0.043 | 0.808 ± 0.18 | 0.932 ± 0.088 | 1 (active) |
| COc1ccc(NC(=O)c2nn(-c3ccc(F)cc3)cc2OC)cc1OC | 1.07 ± 0.12 | 1.14 ± 0.094 | 0.889 ± 0.04 | 0.976 ± 0.07 | 1.23 ± 0.12 | 1.13 ± 0.24 | 0.976 (active) |
| Cl.O[C@@H](c1cc(C(F)(F)F)nc2c(C(F)(F)F)cccc12)[C@H]1CCCCN1 | 0.671 ± 0.091 | 0.59 ± 0.044 | 1.05 ± 0.071 | 0.504 ± 0.066 | 1.04 ± 0.096 | 2.25 ± 0.17 | 0.137 (inactive) |
| CCOC(=O)CC(C)(O)P(=O)(OCC)OCC (configuration not stated) | 1.01 ± 0.066 | 1.08 ± 0.068 | 0.955 ± 0.069 | 1.04 ± 0.035 | 1.44 ± 0.2 | 1.18 ± 0.12 | 1 (active) |
| N=C1NC(=O)C(=Cc2ccc(-c3cccc(Cl)c3)o2)S1 | 0.688 ± 0.091 | 0.695 ± 0.048 | 1.77 ± 0.11 | 1.39 ± 0.11 | 1.17 ± 0.14 | 2.82 ± 0.65 | 0.932 (active) |
| CC(C)(C)c1ccc(C(=O)CCCN2CCC(OC(c3ccccc3)c3ccccc3)CC2)cc1 | 0.99 ± 0.25 | 1.05 ± 0.081 | 1.02 ± 0.073 | 0.646 ± 0.024 | 1.18 ± 0.23 | 1.21 ± 0.13 | 1 (active) |
| CC(C)Cn1c(=O)n(C)c(=O)c2[nH]cnc21 | 1.41 ± 0.11 | 1.01 ± 0.055 | 1.08 ± 0.026 | 0.849 ± 0.049 | 0.88 ± 0.12 | 0.884 ± 0.21 | 0.983 (active) |
| O=C(O)CCCN1CCC(O[C@@H](c2ccc(Cl)cc2)c2ccccn2)CC1.O=S(=O)(O)c1ccccc1 | 1.37 ± 0.19 | 1.24 ± 0.3 | 0.988 ± 0.059 | 0.995 ± 0.046 | 1.18 ± 0.26 | 1.09 ± 0.1 | 0.985 (active) |
| CCN(CC)c1ccc(C=NNC(=O)c2ccccc2I)c(O)c1 | 1.35 ± 0.13 | 0.997 ± 0.069 | 1.26 ± 0.076 | 0.436 ± 0.036 | 1.08 ± 0.11 | 1.09 ± 0.13 | 0.926 (active) |
| CCN1CC(CCN2CCOCC2)C(c2ccccc2)(c2ccccc2)C1=O (configuration not stated) | 1.18 ± 0.32 | 1.04 ± 0.072 | 1.05 ± 0.067 | 0.874 ± 0.03 | 1.28 ± 0.14 | 1.29 ± 0.24 | 1.01 (active) |
| CC(=NNC(=O)CSc1nc2ccccc2n1Cc1ccccc1)c1ccc(Cl)cc1 | 0.846 ± 0.068 | 0.923 ± 0.089 | 1 ± 0.1 | 0.979 ± 0.046 | 1.4 ± 0.081 | 1.36 ± 0.16 | 1.02 (active) |
| CC(=O)c1cccc(NC(=O)CSc2nnc3c4ccccc4n(C)c3n2)c1 | 0.817 ± 0.063 | 0.835 ± 0.069 | 0.994 ± 0.091 | 0.904 ± 0.042 | 1.27 ± 0.11 | 1.41 ± 0.21 | 1.01 (active) |
| CC(C)C1=CC2=CCC3C(C)(C(=O)O)CCCC3(C)C2CC1 (configuration not stated) | 0.962 ± 0.076 | 0.863 ± 0.065 | 0.891 ± 0.085 | 0.93 ± 0.03 | 1.22 ± 0.2 | 1.35 ± 0.33 | 1.05 (active) |
| CC(C)(CO)NC(=O)C(c1ccccc1)c1ccccc1 | 1.24 ± 0.14 | 0.961 ± 0.086 | 1 ± 0.041 | 0.937 ± 0.035 | 0.991 ± 0.051 | 0.896 ± 0.095 | 0.996 (active) |
| Cl.Clc1ccccc1CN1CCc2sccc2C1 | 0.93 ± 0.092 | 0.952 ± 0.11 | 0.916 ± 0.024 | 0.902 ± 0.05 | 1.01 ± 0.14 | 1.1 ± 0.25 | 0.992 (active) |
| CNCC[C@@H](Oc1ccccc1C)c1ccccc1.Cl | 0.744 ± 0.079 | 0.996 ± 0.05 | 1.26 ± 0.085 | 1.02 ± 0.11 | 0.95 ± 0.041 | 0.792 ± 0.16 | 0.958 (active) |
| Cc1cc(C#N)cc(C)c1Oc1nc(Nc2ccc(C#N)cc2)nc(N)c1Br | 1.15 ± 0.049 | 1.3 ± 0.1 | 1.5 ± 0.14 | 1.39 ± 0.21 | 1.05 ± 0.24 | 1.28 ± 0.42 | 0.97 (active) |
